# Data reported in PubChem BioAssay (NCI).
# Several values for one entry are separate records, joined by “and”; a condition that tells them apart may be missing. Identical values can stand only once. About 83,000 compounds went through this panel and 20% of them were active in at least one assay; those are over-represented in the sample as a whole.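 Cell lines were cultured in 96-well plates, exposed to a single compound concentration, and assessed for percent growth 48 hours later.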 Unmarked numbers belong to inactive results. Activity calls are given as the source filed them.
# Test system: HCC-2998 colon
# Test: NCI-60 one-dose screen, 48 h (100 = growth as untreated, 0 = no growth, -100 = all killed)
# Conditions: 10 µM
# Method: Growth inhibition of the HCC-2998 human tumor cell line is measured as a screen for anti-cancer activity. Cells are grown in 96 well plates and exposed to the test compound for 48 hours. Compounds are tested at a single concentration, which is 10^-5 M for most compounds. The reported endpoint is percent growth (GI% or GIPRCNT), where numbers from 0 - 100% represent growth inhibition, and numbers from -100% - 0 represent cell death. For example, a value of 40 represents 60% growth inhibition. A value of 0 means no net growth occurred over the course of the experiment. A value of -40 indicates 40% of cells at the beginning of the experiment died by the end of the experiment. A value of -100 means all cells are dead at the end of the experiment.
# NCI-60 Human Tumor Cell Lines Screen was performed using the standard one-dose NCI protocol, which is described in more detail at https://dtp.cancer.gov/discovery_development/nci-60/default.htm.
# Compounds with GIPRCNT values below 10 were considered active. Activity score was based on GIPRCNT using the following formula: […]
# Score is 0 for GIPRCNT values of 100 or above, 50 for GIPRCNT values of 0, and 100 for GIPRCNT values of -100.
row,Compound,growth
1,O=C(Nc1cccc(Br)c1)Oc1cccc2cccnc12,98.2%
2,O=C(Nc1c(Cl)cccc1Cl)Oc1cccc2cccnc12,93.4%

# Same assay, conditions: 10 µM unless noted
row,Compound,growth
1,OC(CNc1ccnc2cc(Cl)ccc12)CNc1ccnc2cc(Cl)ccc12,46.1%
2,Cc1ccc2nc(C[n+]3ccc4ccccc4c3)ccc2c1,71.2%
3,COc1cc(/C=C(/C)C[N+](=O)[O-])ccc1O,102%
4,COc1cc(NS(C)(=O)=O)ccc1Nc1c2ccccc2nc2ccccc12,-44.3% [2.5 µM] (active)
5,CN(C)CCOc1ccc2c(c1)C(=O)/C(=C\c1ncc([N+](=O)[O-])n1C)C2,-86.1% (active)
6,COc1ccc(N=N/N=c2\sc3cc(OC)ccc3n2C)cc1,102%
7,CCN(CC)CCOc1ccc(-c2nc3cc(Cl)ccc3s2)cc1,-97.2% (active)
8,CC(C)(C)c1ccc(O)c(C2CCCCC2)c1,111%
9,CC1=CC(O)C2CC1C2(C)C (stereo not given),95.4% and 112%
10,Cc1ccc2nc(-[n+]3cc4ccccc4cc3C)ccc2c1,42.1%
11,CCCCCCCCCCCCCCCCCCOP(=O)([O-])OC1CC[N+](C)(C)CC1,5.08% (active) and -75.7% (active)
12,CC1OC2CC(=O)OC2C2=C1C(=O)c1c(O)cccc1C2=O (stereo not given),-97.4% (active)
13,Cc1ccc(NS(=O)(=O)c2ccc(C)cc2)cc1,97.7% and 97.8%
14,O=C(O)c1ccc2c3c(ncnc13)-c1ccccc1C2=O,-58.5% (active)
15,N#Cc1ccc([N+](=O)[O-])o1,117%
16,C1=C(c2ccccc2)C(c2ccc(OCCN3CCCCC3)cc2)Oc2ccccc21 (stereo not given),34.1%
17,COc1cc(/C=C/C(C)=O)ccc1O,102% and 104%
18,CNc1ccc2c(c1)c1ccccc1n2C,99.4%

row,Compound,growth
1,N#CSCc1ccc(Cl)c(CSC#N)c1,51.5%
2,CN(Cc1cnc2nc(N)nc(N)c2n1)c1ccc(C(=O)NC(CCC(=O)O)C(=O)O)cc1 (stereo not given),27.7%
3,CCCCCC(CCCCC)C(=O)O,119%
4,C[n+]1c(/C=C/c2ccc([N+](=O)[O-])cc2)ccc2ccccc21,100%
5,CCN(CC)CC(C)(C)C(=O)/C=C/c1ccc(Cl)c(Cl)c1,-65.2% (active)
6,O=C(Nc1ccc(F)cc1)ON=C1CCCCC1,106% [100 µM]
7,CCCCCCCCCCCCCCCCOP(=O)([O-])OCC[N+](C)(C)C,17.7%
8,NC(=S)N/N=C\c1nccc2c(C(F)(F)C(F)(F)C(F)(F)F)cccc12,13.3%
9,CN(C)c1ccc(N=Nc2cccc3ccccc23)cc1,69.2%
10,Cc1ccc2c(ccc3c[n+]4c5ccccc5ccc4n32)c1,-34.9% (active)
11,Oc1c(Cl)c2ccccc2c2ccccc12,117%
12,O=C(Nc1cccc(Br)c1)Oc1ccc(Cl)c2cccnc12,44.9% [100 µM]
13,CN(C)C(=O)SC1=C(c2c(Cl)cccc2Cl)C(=O)c2ccccc21,114%
14,CCC(c1cccc(O)c1)C(CC)c1cccc(O)c1 (stereo not given),67%
15,c1ccc2c(c1)Nc1cc3ccccc3cc1N2,36.8%
16,COC(=O)c1nc(=S)[nH]c(C(=O)OC)c1C(=O)c1ccccn1,45.3%
17,N#CSCC(=O)c1ccc(Cl)cc1,-19.5% (active)
18,CCCCCCC(C)c1ccccc1O (stereo not given) (tested in a mixture with another compound),103%

# Same assay, conditions: 100 µM
row,Compound,growth
1,O=C(Nc1cccc(Br)c1)Oc1cccc2cccnc12,59.9%
2,O=C(Nc1c(Cl)cccc1Cl)Oc1cccc2cccnc12,42.2%
